Data: the supplement of paper PMC10849652
Targets with a hit are over-represented here; the source holds about 8,800 in all. About 0.5% of all pairs of compound and target were hits.

Key:
Assay in all cases: log2 fold change, soluble protein after heating vs DMSO (PISA); higher = thermal stabilisation; K562 lysate, 10 uM; active = over 0.2 and 3.5 SD of the protein, either way, in both replicates (recomputed)
[1] = compound: CN1CC[C@H](c2c(O)cc(O)c3c(=O)cc(-c4ccccc4Cl)oc23)[C@H](O)C1 [alvocidib]
Method in brief: (§1)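 To prepare the extract, K562 pellets were dounce-homogenised in PBS pH 7.4 with 1 mM MgCl2, giving crude material at 1 mg/mL protein. This was treated with 10 μM compound for 30 min, then heated in aliquots for 3 min over 48°C-58°C before pooling and addition of NP-40 to 0.5% at 4°C. Centrifugation at 21,000xg for 90 min left soluble protein in the supernatant, which TMTpro 16plex LC-MS/MS quantified with equalised channel sums. Results are log-two fold changes in thermal stability compared with solvent controls, from duplicates.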

[2] = compound: CN1CCc2c(c3ccccc3n2Cc2ccc(C(=O)NO)cc2)C1 [Tubastatin A]
Method in brief: as §1

[3] = compound: CNC(=O)C1=CC=CC=C1NC2=NC(=NC=C2Cl)NC3=C(C=C(C=C3)N4CCOCC4)OC
Method in brief: as §1

[4] = compound: CNC(=O)c1ccc(Nc2ncc(C(F)(F)F)c(NCc3nccnc3N(C)S(C)(=O)=O)n2)cc1 [defactinib]
Method in brief: as §1

[5] = compound: CNc1nc(-c2ccc3c(N)n[nH]c3c2)cc(N2C[C@@H](C(=O)NC3CCCCC3)CC[C@H]2C)n1
Method in brief: as §1

[6] = compound: COC(=O)N[C@@H](C)CNc1nccc(-c2cn(C(C)C)nc2-c2cc(Cl)cc(NS(C)(=O)=O)c2F)n1 [encorafenib]
Method in brief: as §1

[7] = compound: COC(=O)[C@H](CCSC)NC(=O)C1=C(C=C(C=C1)NC[C@H](CS)N)C2=CC=CC=C2
Method in brief: as §1

[8] = compound: COc1cc(Nc2ncc3c(n2)-c2ccc(Cl)cc2C(c2c(F)cccc2OC)=NC3)ccc1C(=O)O [alisertib]
Method in brief: as §1

[9] = compound: COc1cc2nc(-c3cc(F)ccc3O)nc(N[C@@H]3CNC[C@H]3C(C)(C)O)c2cc1OC
Method in brief: as §1

[10] = compound: COc1cc2ncnc(Nc3ccc(F)c(Cl)c3)c2cc1OCCCN1CCOCC1 [gefitinib]
Method in brief: as §1

[11] = compound: CS(=O)(=O)CCNCc1ccc(-c2ccc3ncnc(Nc4ccc(OCc5cccc(F)c5)c(Cl)c4)c3c2)o1 [lapatinib]
Method in brief: as §1

[12] = compound: CS(=O)(=O)N1CCN(Cc2cc3nc(-c4cccc5[nH]ncc45)nc(N4CCOCC4)c3s2)CC1 [pictilisib]
Method in brief: as §1

[13] = compound: C[C@@H](Oc1cc(-c2cnn(C3CCNCC3)c2)cnc1N)c1c(Cl)ccc(F)c1Cl [crizotinib]
Method in brief: as §1

[14] = compound: C[C@H](C1=CC=C(C=C1)C(=O)NC2=C3C=CNC3=NC=C2)N
Method in brief: as §1

[15] = compound: C[C@H](Nc1ncnc2nc[nH]c12)c1cc2cccc(Cl)c2c(=O)n1-c1ccccc1 [duvelisib]
Method in brief: as §1

[16] = compound: Cc1cc(Nc2cc(CN3CCOCC3)c3nc(C)c(Cc4ccc(Cl)cc4F)n3n2)n[nH]1 [gandotinib]
Method in brief: as §1

[17] = compound: Cc1cc(Nc2cc(N3CCN(C)CC3)nc(Sc3ccc(NC(=O)C4CC4)cc3)n2)n[nH]1 [tozasertib]
Method in brief: as §1

[18] = compound: Cc1ccc(-n2nc(C(C)(C)C)cc2NC(=O)Nc2ccc(OCCN3CCOCC3)c3ccccc23)cc1 [doramapimod]
Method in brief: as §1

[19] = compound: Cc1ccc(NC(=O)c2ccc(CN3CC[C@H](N(C)C)C3)c(C(F)(F)F)c2)cc1Nc1nccc(-c2cncnc2)n1 [bafetinib]
Method in brief: as §1

[20] = compound: Cc1cccc(CC(=O)N2CCc3c2ccc(-c2cn(C)c4ncnc(N)c24)c3F)n1
Method in brief: as §1

Measured: log2 fold change

NIPSNAP3A (UniProt Q9UFN0)
UniProt Q9UFN0, sequence (Q9UFN0 whole entry, looked up): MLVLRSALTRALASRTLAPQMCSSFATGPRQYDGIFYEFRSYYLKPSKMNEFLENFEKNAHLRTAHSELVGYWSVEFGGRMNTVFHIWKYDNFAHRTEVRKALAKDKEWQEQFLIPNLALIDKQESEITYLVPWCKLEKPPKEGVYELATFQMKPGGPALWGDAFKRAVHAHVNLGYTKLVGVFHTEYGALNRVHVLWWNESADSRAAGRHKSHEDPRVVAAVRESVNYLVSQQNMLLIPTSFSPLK
inactive: [2] 0.015 | [3] 0.016 | [4] -0.021 | [5] 0.025 | [6] 0.016 | [7] -0.022 | [8] -0.023 | [9] 0.005 | [10] -0.023 | [11] -0.007 | [12] -0.031 | [13] 0.021 | [15] 0.03 | [16] -0.197 | [17] -0.011 | [18] -0.029 | [19] 0.061
active: [1] 0.288 | [14] 0.466 | [20] -0.276

MRPL51 (UniProt Q4U2R6)
inactive: [1] -0.039 | [2] -0.018 | [3] 0.016 | [4] 0.198 | [5] -0.002 | [6] 0.088 | [7] -0.208 | [8] -0.005 | [9] -0.005 | [10] -0.044 | [11] -0.051 | [12] -0.016 | [13] 0.056 | [14] -0.201 | [15] -0.004 | [16] 0.058 | [17] 0.083 | [18] -0.247 | [19] 0.02 | [20] 0.091

NUDT4 (UniProt Q9NZJ9)
UniProt Q9NZJ9, sequence (Q9NZJ9 whole entry, looked up): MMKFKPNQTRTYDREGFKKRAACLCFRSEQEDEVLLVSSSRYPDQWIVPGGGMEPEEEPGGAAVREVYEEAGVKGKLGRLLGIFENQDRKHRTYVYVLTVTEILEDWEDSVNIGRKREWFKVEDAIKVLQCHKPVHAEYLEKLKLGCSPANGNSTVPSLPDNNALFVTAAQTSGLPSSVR
inactive: [1] -0.001 | [2] -0.149 | [3] 0.063 | [4] 0.153 | [5] -0.066 | [6] 0.051 | [7] -0.17 | [8] -0.036 | [9] 0.001 | [10] -0.052 | [11] -0.01 | [12] -0.055 | [13] 0.032 | [14] 0.166 | [15] -0.039 | [16] -0.188 | [17] -0.022 | [18] -0.076 | [19] 0.117
active: [20] -0.304

PARG (UniProt Q86W56)
UniProt Q86W56, sequence (Q86W56 whole entry, looked up): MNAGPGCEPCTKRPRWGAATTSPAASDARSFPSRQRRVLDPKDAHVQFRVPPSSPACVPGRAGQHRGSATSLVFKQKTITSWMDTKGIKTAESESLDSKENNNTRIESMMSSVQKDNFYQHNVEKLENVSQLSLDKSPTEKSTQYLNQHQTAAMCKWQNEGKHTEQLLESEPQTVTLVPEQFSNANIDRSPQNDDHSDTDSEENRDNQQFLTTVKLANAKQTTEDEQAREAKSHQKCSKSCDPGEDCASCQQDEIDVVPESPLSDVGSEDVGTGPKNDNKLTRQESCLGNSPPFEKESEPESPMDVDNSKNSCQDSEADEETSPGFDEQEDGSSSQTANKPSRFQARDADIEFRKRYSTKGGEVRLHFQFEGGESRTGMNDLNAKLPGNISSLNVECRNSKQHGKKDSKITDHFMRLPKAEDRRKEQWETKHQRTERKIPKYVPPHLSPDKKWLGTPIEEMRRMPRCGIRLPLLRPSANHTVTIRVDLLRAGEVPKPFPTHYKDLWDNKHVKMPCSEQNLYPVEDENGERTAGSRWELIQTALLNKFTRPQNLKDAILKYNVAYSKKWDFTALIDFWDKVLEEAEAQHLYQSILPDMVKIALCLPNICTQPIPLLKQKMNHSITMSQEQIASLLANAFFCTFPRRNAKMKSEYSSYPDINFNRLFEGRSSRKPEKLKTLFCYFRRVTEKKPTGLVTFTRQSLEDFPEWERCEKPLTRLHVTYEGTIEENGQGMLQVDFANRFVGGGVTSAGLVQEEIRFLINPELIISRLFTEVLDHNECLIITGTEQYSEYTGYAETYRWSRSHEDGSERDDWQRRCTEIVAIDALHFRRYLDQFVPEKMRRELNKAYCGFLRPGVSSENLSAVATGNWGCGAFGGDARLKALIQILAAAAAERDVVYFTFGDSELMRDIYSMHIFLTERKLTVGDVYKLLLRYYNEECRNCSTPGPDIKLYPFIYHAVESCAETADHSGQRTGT
inactive: [1] 0.03 | [2] -0.055 | [3] 0.029 | [4] 0.041 | [5] -0.016 | [6] 0.027 | [7] 0.042 | [8] 0 | [9] 0.01 | [10] 0.046 | [11] 0.017 | [12] -0.035 | [13] -0.058 | [14] 0.047 | [15] -0.02 | [16] -0.065 | [17] -0.033 | [18] 0.005 | [19] -0.004 | [20] -0.01

NNMT (UniProt P40261)
UniProt P40261, sequence (P40261 whole entry, looked up): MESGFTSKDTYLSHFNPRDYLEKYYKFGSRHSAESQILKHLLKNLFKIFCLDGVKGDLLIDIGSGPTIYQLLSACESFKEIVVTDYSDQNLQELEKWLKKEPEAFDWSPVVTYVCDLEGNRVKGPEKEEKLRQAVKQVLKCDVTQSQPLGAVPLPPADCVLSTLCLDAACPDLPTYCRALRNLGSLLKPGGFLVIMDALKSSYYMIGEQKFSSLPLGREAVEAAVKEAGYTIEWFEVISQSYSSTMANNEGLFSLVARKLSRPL
active: [7] -0.317
inactive: [1] -0.001 | [2] -0.03 | [3] 0 | [4] -0.049 | [5] -0.086 | [6] 0.043 | [8] 0 | [9] 0.009 | [10] 0.004 | [11] -0.017 | [12] 0.037 | [13] -0.065 | [14] -0.072 | [15] 0.066 | [16] 0.015 | [17] 0 | [18] 0.013 | [19] -0.066 | [20] -0.001

NPTN (UniProt Q9Y639)
UniProt Q9Y639, sequence (Q9Y639 whole entry, looked up): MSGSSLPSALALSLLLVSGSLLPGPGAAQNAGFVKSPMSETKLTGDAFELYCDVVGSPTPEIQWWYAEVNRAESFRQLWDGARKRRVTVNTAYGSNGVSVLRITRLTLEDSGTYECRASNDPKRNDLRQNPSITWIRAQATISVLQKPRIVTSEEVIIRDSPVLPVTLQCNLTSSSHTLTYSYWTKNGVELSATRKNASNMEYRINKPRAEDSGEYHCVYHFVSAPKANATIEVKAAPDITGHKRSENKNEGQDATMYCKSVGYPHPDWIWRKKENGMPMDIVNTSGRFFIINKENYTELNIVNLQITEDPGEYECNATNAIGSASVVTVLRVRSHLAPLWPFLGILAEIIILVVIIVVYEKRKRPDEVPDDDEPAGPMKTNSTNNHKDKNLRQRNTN
inactive: [1] -0.023 | [2] -0.01 | [3] 0 | [4] -0.185 | [5] 0.03 | [6] -0.023 | [7] 0.015 | [8] 0.011 | [9] 0.042 | [10] 0.024 | [11] -0.057 | [12] -0.045 | [13] -0.058 | [14] -0.011 | [15] 0.049 | [16] 0.003 | [17] 0.007 | [18] 0.056 | [19] -0.029 | [20] 0.011

NCOR1 (UniProt O75376)
inactive: [1] -0.028 | [2] -0.027 | [3] 0.018 | [4] 0.06 | [5] 0.021 | [6] 0.015 | [7] -0.007 | [8] 0.01 | [9] 0.018 | [10] -0.019 | [11] 0.046 | [12] -0.028 | [13] 0.018 | [14] 0.031 | [15] -0.022 | [16] -0.03 | [17] -0.009 | [18] -0.034 | [19] -0.028 | [20] 0.006

NELFA (UniProt Q9H3P2)
UniProt Q9H3P2, sequence (Q9H3P2 whole entry, looked up): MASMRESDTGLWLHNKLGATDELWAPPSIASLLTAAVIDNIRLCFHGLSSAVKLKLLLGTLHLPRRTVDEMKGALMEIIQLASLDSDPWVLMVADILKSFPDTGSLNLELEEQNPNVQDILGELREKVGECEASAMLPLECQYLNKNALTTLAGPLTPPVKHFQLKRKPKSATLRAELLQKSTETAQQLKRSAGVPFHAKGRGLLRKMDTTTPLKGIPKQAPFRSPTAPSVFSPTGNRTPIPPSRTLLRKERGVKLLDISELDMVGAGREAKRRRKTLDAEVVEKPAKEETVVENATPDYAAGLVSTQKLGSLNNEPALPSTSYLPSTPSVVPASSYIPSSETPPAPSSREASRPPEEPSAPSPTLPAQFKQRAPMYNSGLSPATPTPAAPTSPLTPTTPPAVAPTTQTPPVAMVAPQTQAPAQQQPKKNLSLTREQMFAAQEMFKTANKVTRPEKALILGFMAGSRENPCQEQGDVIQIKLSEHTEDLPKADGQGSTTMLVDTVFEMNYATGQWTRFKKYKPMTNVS
inactive: [1] 0.036 | [2] -0.139 | [3] 0.022 | [4] 0.056 | [5] 0.051 | [6] 0 | [7] 0.025 | [8] 0.006 | [9] -0.006 | [10] -0.015 | [11] -0.031 | [12] 0.021 | [13] 0.018 | [14] 0.06 | [15] -0.018 | [16] -0.079 | [17] 0.048 | [18] 0.022 | [19] -0.048 | [20] -0.003

MTFP1 (UniProt Q9UDX5)
UniProt Q9UDX5, sequence (Q9UDX5 whole entry, looked up): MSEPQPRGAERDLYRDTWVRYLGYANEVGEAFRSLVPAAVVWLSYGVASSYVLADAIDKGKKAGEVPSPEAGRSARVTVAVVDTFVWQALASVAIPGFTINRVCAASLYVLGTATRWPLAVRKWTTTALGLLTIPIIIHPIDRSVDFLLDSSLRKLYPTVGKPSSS
inactive: [1] -0.087 | [2] -0.006 | [3] 0.053 | [4] 0.145 | [5] 0.007 | [6] -0.037 | [7] 0.102 | [8] -0.032 | [9] 0.003 | [10] -0.011 | [11] 0.026 | [12] 0.017 | [13] 0.097 | [15] -0.01 | [16] 0.059 | [17] 0.006 | [18] -0.043 | [19] 0.01 | [20] 0.067
active: [14] -0.364

NPM3 (UniProt O75607)
UniProt O75607, sequence (O75607 whole entry, looked up): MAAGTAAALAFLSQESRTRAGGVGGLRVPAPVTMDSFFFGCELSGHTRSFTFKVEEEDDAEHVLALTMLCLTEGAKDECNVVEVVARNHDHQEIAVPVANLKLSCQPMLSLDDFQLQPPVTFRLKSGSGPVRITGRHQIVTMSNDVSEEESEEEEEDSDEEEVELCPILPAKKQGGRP
inactive: [1] -0.04 | [2] 0.015 | [3] -0.017 | [4] 0.062 | [5] 0.011 | [6] 0.012 | [7] 0.028 | [8] -0.002 | [9] 0.023 | [10] -0.015 | [11] 0.087 | [12] 0.053 | [13] -0.02 | [14] -0.201 | [15] 0.014 | [16] 0.068 | [17] -0.036 | [18] 0.027 | [19] 0.04 | [20] 0.164

MTCH2 (UniProt Q9Y6C9)
UniProt Q9Y6C9, sequence (Q9Y6C9 whole entry, looked up): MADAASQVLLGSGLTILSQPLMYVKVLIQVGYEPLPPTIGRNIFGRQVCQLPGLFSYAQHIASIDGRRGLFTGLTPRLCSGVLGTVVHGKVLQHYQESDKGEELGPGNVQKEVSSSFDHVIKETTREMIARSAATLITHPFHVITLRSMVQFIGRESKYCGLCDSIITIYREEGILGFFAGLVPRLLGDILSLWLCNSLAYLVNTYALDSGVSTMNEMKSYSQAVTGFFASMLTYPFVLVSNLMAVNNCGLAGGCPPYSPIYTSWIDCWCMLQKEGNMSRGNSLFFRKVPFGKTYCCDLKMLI
inactive: [1] -0.032 | [2] -0.046 | [3] 0.043 | [4] -0.003 | [5] 0.047 | [6] -0.01 | [7] 0.043 | [8] 0.013 | [9] -0.062 | [10] -0.007 | [11] -0.023 | [12] -0.018 | [13] -0.059 | [14] -0.144 | [15] -0.011 | [16] 0.142 | [17] -0.028 | [18] 0.024 | [19] -0.04 | [20] 0.022

NCOR2 (UniProt C9J0Q5)
inactive: [1] 0.024 | [2] -0.035 | [3] -0.013 | [4] 0.045 | [5] -0.001 | [6] -0.002 | [7] 0.006 | [8] 0.036 | [9] 0.017 | [10] 0.049 | [11] 0.063 | [12] -0.028 | [13] 0.116 | [14] 0.018 | [15] -0.014 | [16] -0.055 | [17] 0.011 | [18] -0.052 | [19] 0.079 | [20] -0.07

MRPL53 (UniProt Q96EL3)
active: [7] -0.226
inactive: [1] 0.005 | [2] -0.048 | [3] -0.02 | [4] 0.051 | [5] -0.048 | [6] -0.036 | [8] 0.049 | [9] 0 | [10] -0.048 | [11] 0.022 | [12] -0.004 | [13] 0.031 | [14] 0.079 | [15] 0 | [16] -0.04 | [17] 0.016 | [18] 0.009 | [19] 0.005 | [20] 0.012

NBN (UniProt O60934)
UniProt O60934, sequence (O60934 whole entry, looked up): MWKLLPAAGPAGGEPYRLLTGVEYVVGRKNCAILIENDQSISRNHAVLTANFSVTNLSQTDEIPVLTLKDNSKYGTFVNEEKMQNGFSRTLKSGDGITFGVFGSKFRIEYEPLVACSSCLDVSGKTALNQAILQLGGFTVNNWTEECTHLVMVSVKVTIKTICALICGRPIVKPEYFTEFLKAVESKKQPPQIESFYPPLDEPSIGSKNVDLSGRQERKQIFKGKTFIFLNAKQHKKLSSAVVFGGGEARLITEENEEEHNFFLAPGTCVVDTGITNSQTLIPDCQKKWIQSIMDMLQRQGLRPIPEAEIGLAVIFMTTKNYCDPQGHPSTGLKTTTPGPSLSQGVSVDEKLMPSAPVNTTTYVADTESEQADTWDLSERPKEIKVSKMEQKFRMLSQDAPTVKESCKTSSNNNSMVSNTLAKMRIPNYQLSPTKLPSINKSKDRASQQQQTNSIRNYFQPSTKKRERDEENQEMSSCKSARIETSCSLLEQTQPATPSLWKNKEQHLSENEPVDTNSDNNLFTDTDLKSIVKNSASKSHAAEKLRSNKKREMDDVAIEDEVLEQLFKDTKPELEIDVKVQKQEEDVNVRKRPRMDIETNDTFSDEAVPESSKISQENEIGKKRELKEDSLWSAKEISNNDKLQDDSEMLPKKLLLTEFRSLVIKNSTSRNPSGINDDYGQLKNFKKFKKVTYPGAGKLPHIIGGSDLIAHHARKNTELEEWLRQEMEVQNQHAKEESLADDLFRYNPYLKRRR
inactive: [1] 0.008 | [2] -0.041 | [3] -0.006 | [4] -0.029 | [5] 0.014 | [6] 0.022 | [7] 0.048 | [8] -0.009 | [9] 0.018 | [10] -0.061 | [11] 0.008 | [12] -0.006 | [13] -0.028 | [14] 0.033 | [15] -0.006 | [16] -0.05 | [17] 0.032 | [18] 0.001 | [19] -0.016 | [20] -0.026

NONO (UniProt Q15233)
UniProt Q15233, sequence (Q15233 whole entry, looked up): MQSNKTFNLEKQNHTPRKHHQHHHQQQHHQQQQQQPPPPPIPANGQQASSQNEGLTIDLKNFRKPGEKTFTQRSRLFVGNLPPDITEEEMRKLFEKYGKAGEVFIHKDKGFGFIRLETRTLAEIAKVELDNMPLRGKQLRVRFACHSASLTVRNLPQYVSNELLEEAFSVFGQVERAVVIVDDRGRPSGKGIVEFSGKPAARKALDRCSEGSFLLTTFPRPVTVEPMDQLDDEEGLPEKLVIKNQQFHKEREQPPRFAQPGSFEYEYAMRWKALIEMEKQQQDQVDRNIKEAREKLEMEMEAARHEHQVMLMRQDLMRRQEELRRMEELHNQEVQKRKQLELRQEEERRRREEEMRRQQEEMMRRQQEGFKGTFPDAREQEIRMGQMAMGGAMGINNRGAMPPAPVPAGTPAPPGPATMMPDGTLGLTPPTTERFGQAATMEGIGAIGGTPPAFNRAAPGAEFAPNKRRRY
inactive: [1] 0.049 | [2] -0.126 | [3] 0.04 | [4] -0.01 | [5] 0.014 | [6] 0.011 | [7] 0.102 | [8] 0.026 | [9] -0.004 | [10] 0.007 | [11] -0.004 | [12] 0.001 | [13] 0.011 | [14] 0.071 | [15] -0.01 | [16] -0.06 | [17] 0.028 | [18] -0.014 | [19] -0.033 | [20] -0.04

MYCBP (UniProt Q99417)
UniProt Q99417, sequence (Q99417 whole entry, looked up): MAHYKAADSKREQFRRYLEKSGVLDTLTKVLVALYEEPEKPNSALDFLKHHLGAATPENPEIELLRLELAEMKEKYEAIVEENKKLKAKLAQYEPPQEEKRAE
active: [14] -0.498
inactive: [1] -0.244 | [2] 0.045 | [3] -0.02 | [4] 0.022 | [5] -0.031 | [6] 0.005 | [7] -0.069 | [8] 0.022 | [9] -0.001 | [10] -0.029 | [11] 0.01 | [12] -0.052 | [13] 0.003 | [15] 0.02 | [16] 0.105 | [17] 0.028 | [18] 0.008 | [19] -0.018 | [20] 0.182
